Shown are actives, neighbours in structure and some others; about 15% of the full set was active somewhere.
Pf growth 48h = inhibits P. falciparum growth in the first generation, 48 h | P. falciparum luciferase growth in erythrocytes, 48 h | Potency, µM (titrated, usually from 28.7 µM), most hits filed as inhibitors | 310,000 compounds, 5.9% hits
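Growth was read as firefly luciferase luminescence after a 48 h, 37 C, 5% CO2 exposure of compounds to reporter-bearing P. falciparum cultures (0.1% parasitemia, 2% hematocrit final) in Albumax-supplemented RPMI 1640.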
HCV inhibitor = HCV inhibition | Huh7.5.1 HCVcc-Cre infection, luciferase reporter, 44 h | 340,000 compounds, 3.4% hits | Potency, µM (titrated, usually from 41.8 µM), actives largely listed as inhibitors
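HCVcc-Cre virus at an moi near 0.5 was added right after compound to cells cultured 4 h from seeding (1,000 cells/well). Luciferase activity was determined 44 h later, 15 min after substrate addition at RT.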
HCMV antiviral = human cytomegalovirus inhibition; HFF cells, HCMV-luciferase reporter, 72 h; active compounds read low; 410,000 compounds, 4.5% hits; activity change, negative = inhibition, % at 57.5 µM; in the data active = activity change below about -60%; inconclusive = no clear call, values can overlap the other calls; inactive = above about -39%
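Two compound doses tested in HFFs infected with HCMV-luciferase, MOI 1 PFU/cell, 72 h at 37C. Lysate luminescence read with OneGlo; data normalized against buffer-only and 10uM Salinomycin inhibitor controls.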
Pf growth 96h = inhibits malaria parasite growth, 96 h; P. falciparum luciferase reporter growth, 96 h; AID 504834; Potency, µM (doses to about 28.7 µM), hits mostly inhibitors; 320,000 compounds, 6.9% hits
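Compounds incubated with erythrocytes infected by luciferase-expressing P. falciparum (2% hematocrit, 0.05% parasitemia final) for 96 hours, 37 C in 5% CO2. Growth inhibition scored as decreased luciferase luminescence.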
SARS PLpro yeast = SARS-CoV PLP inhibition in yeast | S. cerevisiae expressing SARS-CoV PLpro, growth rescue | Potency, µM (series often up to 32.9 µM), actives largely listed as activators | 330,000 compounds, 0.19% hits | AID 485353; calls by dose curve; note: nearly all actives have a fitted effect of over 55% in size
Sm TGR inh = inhibitors of Schistosoma mansoni thioredoxin glutathione reductase | Q962Y6 | purified TGR, DTNB reduction, TNB absorbance 405 nm | AID 485364 | Potency, µM (series often up to 114 µM), most hits filed as inhibitors | 360,000 compounds, 3% hits; note: nearly all actives have a fitted effect of over 60% in size
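TGR 20 nM + NADPH 100 uM (dispensed conc.), cpd preinc 15 min RT; start with NADPH (500 uM addition) then DTNB (15 mM addition). Kinetic TNB absorbance, 405 nm filter. Four-parameter Hill fit across titration.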
Hits are given with their value; [ ] = another dose, or the depositor's remark. Unless noted, calls come from the whole dose curve; as a rule, active = well fitted curve in the direction sought with a large enough effect; inconclusive = small, poorly fitted or top-dose-only effect, or another doubt; inactive = no such curve, though single readings can be large; an effect the other way counts as inactive or inconclusive.

CCOc1cc(CNCCc2c[nH]c3ccccc23)cc(Cl)c1OC was read as Pf growth 48h inconclusive, HCV inhibitor 10µM, HCMV antiviral inactive, Pf growth 96h 6.6µM, SARS PLpro yeast inactive and Sm TGR inh inactive.
Nn1c(SC/C=C/c2ccccc2)nnc1-c1cccnc1 was read as Pf growth 48h inactive, HCV inhibitor inactive, HCMV antiviral inactive, SARS PLpro yeast inactive and Sm TGR inh inactive.
Screening CCSC1=N/C(=C\c2ccc(C(=O)O)cc2)C(=O)S1 returned HCV inhibitor inactive, HCMV antiviral inactive, Pf growth 96h 13µM, SARS PLpro yeast inactive and Sm TGR inh inactive[11.4 µM].
`CN1C(=O)C(n2cccc2)c2ccccc21` (configuration not stated) gave HCMV antiviral inactive.
`COc1ccc2[nH]c3c(c2c1)CCN(C(=O)c1cccc(Cl)c1)C3c1ccc(F)cc1` (configuration not stated) gave HCMV antiviral -73 and Sm TGR inh inactive.
CCN1C(=O)C(O)(CC(=O)/C=C/C=C/c2ccccc2)c2ccccc21 (configuration not stated) was read as Pf growth 48h inconclusive, HCV inhibitor inactive, HCMV antiviral inactive, Pf growth 96h inconclusive, SARS PLpro yeast inactive and Sm TGR inh inactive.
CC(C)(C)c1ccccc1OCCCCCNCCO was read as Pf growth 48h 4.15µM, HCV inhibitor 7.94µM, HCMV antiviral inactive, Pf growth 96h inactive, SARS PLpro yeast inactive and Sm TGR inh inactive.
For COCCNC(=O)c1c(N)n(-c2ccccc2)c2nc3ccccc3nc12 the results were Pf growth 48h inconclusive, HCV inhibitor inconclusive, HCMV antiviral inactive, Pf growth 96h inconclusive, SARS PLpro yeast inactive and Sm TGR inh inactive.
For CC(SC1=NCCN1S(=O)(=O)c1ccccc1)c1ccccc1 (configuration not stated) the results were Pf growth 48h inactive, HCV inhibitor inconclusive, HCMV antiviral inactive, Pf growth 96h 13µM, SARS PLpro yeast inactive and Sm TGR inh inactive.
CCc1ccc(OCCNc2cc(N3CCNC(C)C3)ccc2[N+](=O)[O-])cc1 (configuration not stated) was read as Pf growth 48h 4.7µM, HCV inhibitor 14µM, HCMV antiviral inactive, Pf growth 96h inconclusive, SARS PLpro yeast inactive and Sm TGR inh inactive.
Screening CC(C)OC(=O)N(C)C[C@H]1OCc2cnnn2CCCC(=O)N([C@H](C)CO)C[C@H]1C returned HCMV antiviral inactive.
NS(=O)(=O)c1ccc(CCNC(=O)c2coc3ccccc3c2=O)cc1 was read as Pf growth 48h inactive, HCV inhibitor inactive, HCMV antiviral inactive, Pf growth 96h inactive, SARS PLpro yeast inactive and Sm TGR inh inactive.
C=CCn1c(SCc2nc3ccccc3c(=O)[nH]2)nc2ccccc2c1=O was read as Pf growth 48h inconclusive, HCV inhibitor inactive, HCMV antiviral -61, SARS PLpro yeast inactive and Sm TGR inh inactive.
`O=C(COC(=O)c1c(Cl)cccc1Cl)Nc1cc(Cl)ccc1Oc1ccccc1` gave Pf growth 48h 13.1µM, HCV inhibitor inactive, HCMV antiviral inactive, Pf growth 96h inconclusive, SARS PLpro yeast inactive and Sm TGR inh inactive.
COc1c2c(c(OC)c3ccccc13)[C@@]1(OC2)O[C@H](CCO)C[C@H](O)[C@H]1O was read as HCMV antiviral inactive.
`N#C/C(=C\c1c(N2CCN(Cc3ccccc3)CC2)nc2ccccn2c1=O)S(=O)(=O)c1ccccc1` gave Pf growth 48h inconclusive, HCV inhibitor inactive, HCMV antiviral inactive, Pf growth 96h inconclusive, SARS PLpro yeast inactive and Sm TGR inh inactive.
Screening CCCn1cnc2cc(NC(=O)c3cccs3)ccc21 returned Pf growth 48h inactive, HCV inhibitor inactive, HCMV antiviral inactive, Pf growth 96h inactive, SARS PLpro yeast inactive and Sm TGR inh inactive.
Cc1nn2c(=O)cc(CSCC(=O)Nc3ccccc3Cl)nc2s1 was read as Pf growth 48h inactive, HCV inhibitor inactive, HCMV antiviral inconclusive, Pf growth 96h 12µM, SARS PLpro yeast inactive and Sm TGR inh inactive.
O=C1OCCN1c1c(-c2ccccc2)c(-c2cccs2)nc2c(-c3ccccc3)cccc12 was read as Pf growth 48h inconclusive, HCV inhibitor inactive, Pf growth 96h inconclusive, SARS PLpro yeast inactive and Sm TGR inh inconclusive.
`COc1ccc(-c2nc(SCC(=O)NCC3CCCO3)c(-c3ccc(Cl)cc3)[nH]2)cc1` (configuration not stated) gave HCMV antiviral inactive and Sm TGR inh inactive.
Screening COc1ccc(-c2ccc(CCC(=O)O)n2-c2cc(Cl)ccc2O)cc1 returned HCMV antiviral inactive and Sm TGR inh inconclusive.
For COc1ccc(NC(=S)N/N=C/c2cccn2Cc2ccc(F)cc2Cl)cc1 the results were Pf growth 48h 3.7µM, HCV inhibitor inconclusive, HCMV antiviral inactive, Pf growth 96h inconclusive, SARS PLpro yeast inactive and Sm TGR inh inactive.
Cc1ccc(C)c(NC(=O)CCN2C(=O)c3ccccc3Sc3ncccc32)c1 was read as HCMV antiviral inactive and Sm TGR inh inactive.
Screening COc1cc2cc(CN(CCCN3CCOCC3)C(=O)Nc3ccc(F)cc3)c(=O)[nH]c2cc1OC returned Pf growth 48h 13µM, HCV inhibitor inactive, HCMV antiviral inactive, Pf growth 96h inactive, SARS PLpro yeast inactive and Sm TGR inh inactive.
`COc1ccc(C(=O)O)cc1S(=O)(=O)Nc1ccccc1Cc1ccccc1` gave Pf growth 48h inactive, HCV inhibitor inactive, HCMV antiviral inactive, Pf growth 96h inactive, SARS PLpro yeast inactive and Sm TGR inh inactive.
`Nc1ncnc2c1nc(Br)n2[C@@H]1O[C@@H]2COP(=O)(O)O[C@H]2[C@H]1O` gave HCV inhibitor inactive and HCMV antiviral -76.
CC(C)(C)n1ncc2c(=O)n(Cc3cccc(Cl)c3)cnc21 was read as Pf growth 48h inactive, HCV inhibitor inconclusive, HCMV antiviral inactive, Pf growth 96h inconclusive, SARS PLpro yeast inactive and Sm TGR inh inactive.
`Cc1ccc(NC(=O)c2cccc3cccnc23)cc1` gave Pf growth 48h inactive, HCV inhibitor inactive, HCMV antiviral inactive, Pf growth 96h inactive, SARS PLpro yeast inactive and Sm TGR inh inactive.
For Cc1ccc(C)c(Cn2nnc3c(=O)[nH]c(C4CCN(S(=O)(=O)c5ccc(S(=O)(=O)NC6CC6)cc5)CC4)nc32)c1 the results were Pf growth 48h 2.62µM, HCV inhibitor inconclusive, HCMV antiviral inactive, Pf growth 96h inactive, SARS PLpro yeast inactive and Sm TGR inh inactive.
`COc1ccc(C2CCCN2C(=O)Nc2ccc(Cl)cc2)cc1OC` (configuration not stated) gave HCV inhibitor inconclusive, HCMV antiviral -72, Pf growth 96h inactive, SARS PLpro yeast inactive and Sm TGR inh inactive.
